From the supplement of paper PMC13380429
Structures can show the parent of a compound that is named as a salt.

Experiments:
[1] = system: Vero E6 infected with SARS-CoV-2; test: morphology score (similarity to uninfected cells); higher = more like uninfected cells; conditions: 24 h
[2] = system: Vero E6 infected with SARS-CoV-2; test: SARS-CoV-2 infection rate relative to infected DMSO; higher = more infection, active = 60 or less; conditions: 24 h

Compound | morphology score [1] | SARS-CoV-2 infection rate [2]
Cc1cccc(/C=N/Nc2cc(N3CCOCC3)n3nc(-c4ccncc4)cc3n2)c1 (10 µM) | 0.261 | 50.5% (active)
O=c1c(O)c(-c2ccc(O)c(O)c2)oc2cc(O)cc(O)c12 [quercetin] (10 µM) | 0.0809 | 102% (inactive)
CC(=O)N[C@@H](Cc1ccc(O)cc1)C(=O)O [N-acetyl-tyrosine] (10 µM) | -0.058 | 114% (inactive)
CC1/C=C/C=C/C=C/C=C/C=C/C=C/C=C/C(OC2O[C@H](C)[C@@H](O)[C@H](N)[C@@H]2O)CC(O)C(C(=O)O)C(O)CC(=O)CC(O)CC(O)CC(O)CC(=O)CCCC(=O)CC(=O)OC1C(C)CC(C)C(O)CC(=O)c1ccc(N)cc1 (stereo not given in full) [candicidin] (0.833333 µM) | 0.198 | 100% (inactive)
COc1cc(C(=O)N2CCC(N3CCN(C)CC3)CC2)ccc1Nc1ncc2c(n1)N(C)c1ccccc1C(=O)N2C (0.833333 µM) | 0.0522 | 100% (inactive)
CN(C)CCN1C(=O)c2cccc3cc(NC(N)=O)cc(c23)C1=O [unbs-5162] (10 µM) | 0.115 | 102% (inactive)
O=S(=O)(O)c1cc(I)c(O)c2ncccc12 [chiniofon] (10 µM) | 0.0464 | 102% (inactive)
OC1(c2ccc(Cl)c(C(F)(F)F)c2)CCN(CCCC(c2ccc(F)cc2)c2ccc(F)cc2)CC1 [penfluridol] (0.833333 µM) | 0.173 | 79% (inactive)
CC(=O)[C@@]1(O)CC[C@H]2[C@@H]3C=C(Cl)C4=CC(=O)[C@@H]5C[C@@H]5[C@]4(C)[C@H]3CC[C@@]21C (10 µM) | 0.204 | 109% (inactive)
CN=C(N)NCCC[C@H](N)C(=O)O [L-monomethylarginine] (10 µM) | 0.197 | 97% (inactive)
O=C(OCCO)c1ccccc1O [2-hydroxyethyl-salicylate] (10 µM) | -0.198 | 108% (inactive)
O[C@@H]1[C@H](O)[C@@H](CCl)O[C@H]1n1cnc2c(NC3CC4CCC3C4)ncnc21 (mixture of isomers) [5'-chloro-5'-deoxy-ENBA-(+/-)] (10 µM) | 0.0934 | 104% (inactive)
O=C(NCNC(=O)NC1C(=O)NC(=O)N1CO)NC1C(=O)NC(=O)N1CO (stereo not given) [imidurea] (10 µM) | -0.0758 | 108% (inactive)
CCC(N)C(O)c1ccc(O)c(O)c1 (stereo not given) [ethylnorepinephrine] (10 µM) | -0.108 | 106% (inactive)
NCCCCN=C(N)N [agmatine] (10 µM) | 0.0302 | 106% (inactive)
CN(C)C(=O)COC(=O)Cc1ccc(OC(=O)c2ccc(NC(=N)N)cc2)cc1 [Camostat mesylate] (10 µM) | 0.0371 | 104% (inactive)
CN/C(=N\S(=O)(=O)c1ccc(Cl)cc1)N1C[C@H](c2ccccc2)C(c2ccc(Cl)cc2)=N1 (racemic) (10 µM) | -0.133 | 114% (inactive)
O=C(O)C1CSCN1 (stereo not given) [timonacic] (10 µM) | -0.0905 | 110% (inactive)
OC[C@H]1O[C@H](O[C@]2(CCl)O[C@H](CCl)[C@@H](O)[C@@H]2O)[C@H](O)[C@@H](O)[C@H]1Cl [sucralose] (10 µM) | 0.0888 | 97% (inactive)
CC(C)(O)CC(=O)O [beta-hydroxy-beta-methylbutyrate] (10 µM) | 0.0168 | 105% (inactive)
OCC(CO)N[C@H]1C[C@](O)(CO)[C@@H](O)[C@H](O)[C@H]1O [voglibose] (10 µM) | -0.105 | 106% (inactive)
OCCN1CCN(CC/C=C2/c3ccccc3Sc3ccc(C(F)(F)F)cc32)CC1 [flupentixol] (10 µM) | 0.506 | 79% (inactive)
CCC(=O)O[C@H]1[C@H](O[C@@H]2[C@@H](C)[C@H](O[C@H]3C[C@@](C)(OC)[C@@H](O)[C@H](C)O3)[C@@H](C)C(=O)O[C@H](CC)[C@@](C)(O)[C@H](O)[C@@H](C)C(=O)[C@H](C)C[C@@]2(C)O)O[C@H](C)C[C@@H]1N(C)C [erythromycin-estolate] (10 µM) | 0.0736 | 114% (inactive)
COc1cc2c(cc1OC)-c1cc3ccc(OC)c(OC)c3c[n+]1CC2 [palmatine-chloride] (10 µM) | 0.189 | 92% (inactive)
COc1cc(OC)c(/C=C/S(=O)(=O)Cc2ccc(OC)c(OP(=O)(O)O)c2)c(OC)c1 [briciclib] (0.833333 µM) | -0.0884 | 92% (inactive)
